According to PubChem BioAssay (Tox21):
Several values for one entry are separate records, joined by “and”; a condition that tells them apart may be missing. Equal values may be shown once. Results filed as inconclusive are left out. A structure can be active in one record and inactive in another. Activity calls are given as the source filed them. Unless noted, calls come from the whole dose curve.

Tests used:
[1] = Nuclear factor erythroid 2-related factor 2/antioxidant responsive element (Nrf2/ARE) small molecule agonists: luciferase reporter gene qHTS assay in human keratinocytes (AID 1919969); note: nearly all actives have a fitted effect of over 35% in size; note: potency is the fitted concentration of half-maximal effect
[2] = biological target: Gonadotropin-releasing hormone receptor (Homo sapiens) (UniProt P30968); test: Human gonadotropin-releasing hormone receptor (GnRHR) small molecule agonists, calcium flux assay in GnRHR-HEK293 cells (AID 1920063); note: nearly all actives have a fitted effect of over 35% in size; note: potency is the fitted concentration of half-maximal effect
In short: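 Stable human GnRHR HEK293 line. 18 h plating, then calcium dye for 1 h at 37 C. Agonist-mode compound addition from DMSO stocks; fluorescence monitored 3 min.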

[3] = biological target: KiSS-1 receptor (Homo sapiens) (UniProt Q969F8); test: Human kisspeptin (KISS1R) small molecule agonists, calcium flux assay in KISS1R-HEK293 cells (AID 1920064; active = well fitted activation curve with a large enough effect in the repeat runs; note: potency is the fitted concentration of half-maximal effect)
In short: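 After overnight (18 h) culture at 37 C/5% CO2, human KISS1R-HEK293 cells received calcium dye for 1 h, then test compound; emission at 540 nm (excitation 480 nm) was tracked for 3 min.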

[4] = G protein-coupled receptor (GPCR) small molecule agonists, calcium flux assay: HEK293 wild type cell line counter screen (AID 1920065); note: potency is the fitted concentration of half-maximal effect
In short: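 Following 18 h incubation at 37 C/5% CO2, plates got calcium dye for 1 h; compounds, ATP or DMSO were then pinned in and fluorescence followed kinetically (480/540 nm).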

[5] = p53 small molecule agonists, cell-based qHTS assay with human liver microsomes (AID 1963577);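 note: p53 response element beta-lactamase reporter cells with liver microsomes plus NADPH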
In short: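 In this qHTS, p53 response-element beta-lactamase cells receive test compound together with a microsome/NADPH activating system (0.5 mg/mL final each) and are incubated 16 h at 37 C before LiveBLAzer fluorescence detection.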

[6] = p53 small molecule agonists, cell-based qHTS assay with rat liver microsomes (AID 1963578)
In short: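 Agonist mode in p53RE-bla reporter cells, with compounds co-incubated 16 h at 37 C alongside 0.5 mg/mL rat liver microsomes and 0.5 mg/mL NADPH (final), followed by a 2 h LiveBLAzer detection step.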

[7] = p53 small molecule agonists, cell-based qHTS assay with human liver microsomes: qHTS cell viability counter screen (AID 1963579); note: nearly all actives have a fitted effect of over 45% in size
In short: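 Metabolically activated exposure: compounds, human liver microsomes and NADPH (0.5 mg/mL final apiece) were added to p53RE-bla cells seeded 5 h earlier, left 16 h at 37 C, and then assessed for viability by CellTiter-Glo luminescence.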

[8] = p53 small molecule agonists, cell-based qHTS assay with rat liver microsomes: qHTS cell viability counter screen (AID 1963580); note: nearly all actives have a fitted effect of over 45% in size; note: potency is the fitted concentration of half-maximal effect
In short: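 Cytotoxicity counter screen: intracellular ATP measured by CellTiter-Glo luminescence in the same wells as the beta-lactamase reporter read, on HCT-116 p53RE-bla cells exposed 16 h at 37 C to compounds with rat liver microsomes and NADPH, each 0.5 mg/mL final.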

[9] = p53 small molecule agonists, cell-based qHTS assay: qHTS cell viability counter screen (AID 1963581); note: nearly all actives have a fitted effect of over 45% in size
In short: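 qHTS counter screen: 16 h compound exposure at 37 C of p53RE-bla HCT-116 cells (4,000 per well, seeded 5 h prior), cell viability by ATP luminescence.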

[10] = p53 small molecule agonists, cell-based qHTS assay (AID 1963582; active = well fitted activation curve with a large enough effect in the signal ratio in the repeat runs, not every such curve was filed as active; the % refers to the signal ratio)
In short: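 Measured: fluorescence from cleaved LiveBLAzer substrate. System: p53RE-bla cells, 16 h compound treatment at 37 C, 2 h substrate step at room temperature.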

[11] = biological target: 5-hydroxytryptamine receptor 2A (Homo sapiens) (UniProt P28223); test: 5-hydroxytryptamine receptor 2A (HTR2A) small molecule antagonists, cell-based qHTS assay (AID 1963586); note: nearly all actives have a fitted effect of over 45% in size; note: potency is the fitted concentration of half-maximal effect
In short: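 CHO cells stably expressing human HTR2A were plated for 18 h at 37 C, then loaded with calcium dye for 1 h. Compounds were preincubated 5 min at room temperature before DOI (4 nM solution) was added. Kinetic fluorescence was read for 3 min.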

[12] = biological target: 5-hydroxytryptamine receptor 2A (Homo sapiens) (UniProt P28223); test: 5-hydroxytryptamine receptor 2A (HTR2A) small molecule agonists, cell-based qHTS assay (AID 1963587); note: nearly all actives have a fitted effect of over 30% in size; note: potency is the fitted concentration of half-maximal effect
In short: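 CHO cells stably expressing human HTR2A, plated 18 h, loaded with calcium dye 1 h at 37 C. Agonist mode: compounds added and intracellular calcium fluorescence recorded kinetically for 2 min at 1 sec intervals.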

[13] = biological target: Muscarinic acetylcholine receptor M1 (Homo sapiens) (UniProt P11229); test: Cholinergic receptor muscarinic 1 (CHRM1) small molecule antagonists, cell-based qHTS assay (AID 1963588); note: nearly all actives have a fitted effect of over 40% in size
In short: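 Compounds were tested at 15 concentrations in three independent runs. Dye-loaded CHRM1-CHO cells were exposed 5 min at room temperature before stimulation by acetylcholine added at 50nM. Intracellular calcium was read kinetically on FDSS for 3 min.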

[14] = biological target: Muscarinic acetylcholine receptor M1 (Homo sapiens) (UniProt P11229); test: Cholinergic receptor muscarinic 1 (CHRM1) small molecule agonists, cell-based qHTS assay (AID 1963589); note: nearly all actives have a fitted effect of over 35% in size; note: potency is the fitted concentration of half-maximal effect
In short: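 Kinetic fluorescence (1 s intervals) of calcium-sensitive dye in human M1 CHO cells after compound addition; cells pre-incubated 18 h at 37 C/5% CO2 and dye-loaded 1 h.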

[15] = cAMP Responsive Elements (CRE) small molecule agonists, cell-based qHTS assay (AID 1963590)
In short: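 Test agents in DMSO were incubated 3 h at 37 C/5% CO2 with CRE-bla HEK 293T cells seeded 18 h earlier; LiveBLAzer B/G FRET substrate was added and read after 2 h at room temperature.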

[16] = biological target: Beta-2 adrenergic receptor (Homo sapiens) (UniProt P07550); test: Adrenergic beta2 receptor (ADRB2) small molecule antagonists, cell-based qHTS assay (AID 1963592); note: nearly all actives have a fitted effect of over 50% in size; note: potency is the fitted concentration of half-maximal effect
In short: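 Assay format: CHO-ADRB2 cells, 18-20hr seeding at 37C/5% CO2, then compound plus 1nM isoproterenol agonist mix for 0.5hr RT. Homogeneous time-resolved fluorescence cAMP detection after 1hr, expressed as 665/615 nm ratio.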

[17] = biological target: Beta-2 adrenergic receptor (Homo sapiens) (UniProt P07550); test: Adrenergic beta2 receptor (ADRB2) small molecule agonists, cell-based qHTS assay (AID 1963593);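 note: CHO cells stably overexpressing human ADRB2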
In short: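 CHO cells stably over-expressing ADRB2 were plated overnight at 37C, then dosed with compounds plus a stimulation mix containing 100uM IBMX and 25uM Ro-20-1724 for 0.5hr at room temperature. cAMP was measured by HTRF competition, 1hr.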

[18] = biological target: D(2) dopamine receptor (Homo sapiens) (UniProt P14416); test: Dopamine D2 receptor (DRD2) small molecule agonists, cell-based qHTS assay (AID 1963594); note: nearly all actives have a fitted effect of over 35% in size; note: potency is the fitted concentration of half-maximal effect
In short: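 HEK293 cells stably expressing human DRD2, pre-treated with PDE inhibitor Ro20-1724 (0.1 mM final) and compound 10 min at room temperature, then stimulated with NKH477 (200nM […]) for 30 min. cAMP read by HTRF (665/620 nm).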

[19] = biological target: D(2) dopamine receptor (Homo sapiens) (UniProt P14416); test: Dopamine D2 receptor (DRD2) small molecule antagonists, cell-based qHTS assay (AID 1963595; active = well fitted inhibition curve with a large enough effect in the signal ratio in the repeat runs, with a control signal flat; the % refers to the signal ratio)
In short: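 Human DRD2 antagonist qHTS measuring cAMP by HTRF. The cells are exposed to compound for 10 min, then to NKH477 (200 nM) and quinpirole (12 nM) for 30 min at RT, with Ro20-1724 (0.1 mM) present throughout.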

[20] = cAMP Responsive Elements (CRE) small molecule antagonists, cell-based qHTS assay (AID 1963591; active = well fitted inhibition curve with a large enough effect in the signal ratio in the repeat runs, not every such curve was filed as active; the % refers to the signal ratio)
In short: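 Reporter line CRE-bla HEK 293T in dialyzed-FBS DMEM; cells preincubated 18 h, treated 3 h with compound plus NKH477 (0.25 uM final); LiveBLAzer FRET, 2 h RT.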

Measured: Potency
% is set by controls: 0 for no effect and ±100 for the full control effect.

Chain of Beta-2 adrenergic receptor (Homo sapiens) (P07550 whole entry, looked up): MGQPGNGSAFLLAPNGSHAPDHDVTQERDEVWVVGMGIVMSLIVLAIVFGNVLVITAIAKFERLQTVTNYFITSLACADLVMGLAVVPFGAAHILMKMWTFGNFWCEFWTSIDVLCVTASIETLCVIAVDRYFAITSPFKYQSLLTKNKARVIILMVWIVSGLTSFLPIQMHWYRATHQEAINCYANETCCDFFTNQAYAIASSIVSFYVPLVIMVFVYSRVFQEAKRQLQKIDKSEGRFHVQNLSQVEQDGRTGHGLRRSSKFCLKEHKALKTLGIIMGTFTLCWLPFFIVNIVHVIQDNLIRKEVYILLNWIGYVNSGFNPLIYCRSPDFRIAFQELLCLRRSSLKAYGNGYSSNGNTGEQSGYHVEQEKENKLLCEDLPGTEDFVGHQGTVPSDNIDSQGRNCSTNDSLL
Chain of 5-hydroxytryptamine receptor 2A (Homo sapiens) (P28223 whole entry, looked up): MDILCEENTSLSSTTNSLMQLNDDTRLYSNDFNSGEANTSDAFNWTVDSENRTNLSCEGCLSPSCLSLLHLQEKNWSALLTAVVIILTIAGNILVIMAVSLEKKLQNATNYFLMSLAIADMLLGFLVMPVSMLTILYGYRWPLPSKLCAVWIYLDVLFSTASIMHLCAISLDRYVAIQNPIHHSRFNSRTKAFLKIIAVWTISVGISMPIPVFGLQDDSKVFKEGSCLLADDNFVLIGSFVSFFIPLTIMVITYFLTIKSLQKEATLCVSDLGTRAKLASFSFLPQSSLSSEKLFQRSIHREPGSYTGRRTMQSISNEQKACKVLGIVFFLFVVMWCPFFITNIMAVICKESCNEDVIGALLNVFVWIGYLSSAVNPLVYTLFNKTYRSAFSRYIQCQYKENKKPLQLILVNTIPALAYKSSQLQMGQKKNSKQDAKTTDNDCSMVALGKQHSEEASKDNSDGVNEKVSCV
Chain of KiSS-1 receptor (Homo sapiens) (Q969F8 whole entry, looked up): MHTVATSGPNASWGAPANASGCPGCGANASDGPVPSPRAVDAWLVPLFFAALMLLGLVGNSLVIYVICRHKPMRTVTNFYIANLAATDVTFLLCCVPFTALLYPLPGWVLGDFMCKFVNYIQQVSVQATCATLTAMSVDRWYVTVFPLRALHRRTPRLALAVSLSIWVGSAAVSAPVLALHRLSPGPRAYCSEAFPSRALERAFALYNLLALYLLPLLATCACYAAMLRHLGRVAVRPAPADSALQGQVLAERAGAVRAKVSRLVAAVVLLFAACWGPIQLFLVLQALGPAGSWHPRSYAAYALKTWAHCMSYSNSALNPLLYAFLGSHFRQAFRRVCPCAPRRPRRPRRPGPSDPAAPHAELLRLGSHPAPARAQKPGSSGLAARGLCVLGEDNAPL
Chain of Muscarinic acetylcholine receptor M1 (Homo sapiens) (P11229 whole entry, looked up): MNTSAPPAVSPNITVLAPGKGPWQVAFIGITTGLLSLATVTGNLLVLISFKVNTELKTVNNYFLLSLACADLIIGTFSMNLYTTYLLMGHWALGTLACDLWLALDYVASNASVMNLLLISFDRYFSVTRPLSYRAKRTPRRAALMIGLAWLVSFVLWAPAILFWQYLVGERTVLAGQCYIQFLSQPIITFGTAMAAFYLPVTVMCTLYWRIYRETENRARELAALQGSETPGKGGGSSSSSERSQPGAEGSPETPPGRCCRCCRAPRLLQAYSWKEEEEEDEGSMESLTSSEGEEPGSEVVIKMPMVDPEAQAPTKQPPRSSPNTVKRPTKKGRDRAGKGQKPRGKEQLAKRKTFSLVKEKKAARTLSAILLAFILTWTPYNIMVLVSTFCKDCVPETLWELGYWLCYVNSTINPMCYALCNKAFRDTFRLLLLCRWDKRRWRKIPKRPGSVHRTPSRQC
Chain of D(2) dopamine receptor (Homo sapiens) (P14416 whole entry, looked up): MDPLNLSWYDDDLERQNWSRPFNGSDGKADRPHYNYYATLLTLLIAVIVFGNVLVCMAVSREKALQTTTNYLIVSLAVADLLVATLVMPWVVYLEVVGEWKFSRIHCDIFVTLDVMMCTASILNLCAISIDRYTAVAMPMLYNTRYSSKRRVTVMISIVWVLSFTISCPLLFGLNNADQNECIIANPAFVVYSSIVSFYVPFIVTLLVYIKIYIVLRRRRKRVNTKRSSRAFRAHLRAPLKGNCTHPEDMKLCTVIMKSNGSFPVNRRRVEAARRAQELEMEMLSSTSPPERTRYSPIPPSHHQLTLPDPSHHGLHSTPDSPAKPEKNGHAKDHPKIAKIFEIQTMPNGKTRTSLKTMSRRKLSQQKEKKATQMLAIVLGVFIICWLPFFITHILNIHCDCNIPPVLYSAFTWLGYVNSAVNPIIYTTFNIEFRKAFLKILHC
Chain of Gonadotropin-releasing hormone receptor (Homo sapiens) (P30968 whole entry, looked up): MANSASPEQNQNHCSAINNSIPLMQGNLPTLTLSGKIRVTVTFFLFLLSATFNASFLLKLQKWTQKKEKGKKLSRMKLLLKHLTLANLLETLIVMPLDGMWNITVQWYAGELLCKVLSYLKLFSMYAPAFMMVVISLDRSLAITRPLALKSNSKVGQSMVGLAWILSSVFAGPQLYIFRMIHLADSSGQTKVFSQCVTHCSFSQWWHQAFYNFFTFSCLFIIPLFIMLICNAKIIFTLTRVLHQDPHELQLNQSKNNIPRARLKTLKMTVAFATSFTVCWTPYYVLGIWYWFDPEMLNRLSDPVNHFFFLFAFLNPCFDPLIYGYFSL

c1ccc(Oc2ccccc2)cc1
inactive: [1] | [2] | [3] | [4] | [5] | [6] | [7] | [8] | [9] | [10] | [11] | [12] | [13] | [14] | [15] | [16] | [17] | [18] | [19]

O=C1OC2(c3ccccc31)c1cc(I)c(O)c(I)c1Oc1c2cc(I)c(O)c1I
inactive and 33.1 µM (active): [1]
active: [2] 22.1 µM [middle of 4 runs] | [3] 31.3 µM and 26.8 µM | [4] 39 µM and 22.1 µM and 19 µM | [12] 31.3 µM [middle of 4 runs] | [14] 33.4 µM [middle of 4 runs] | [16] 33.5 µM | [18] 39 µM and 31 µM
inactive: [5] | [6] | [7] | [8] | [9] | [10] | [11] | [13] | [15] | [20]

CCCCOCCOCCO
inactive: [1] | [2] | [3] | [4] | [5] | [6] | [7] | [8] | [9] | [10] | [11] | [12] | [13] | [14] | [15] | [20] | [16] | [17] | [18] | [19]

c1ccc2c(c1)ccc1ccccc12
inactive: [1] | [2] | [3] | [4] | [5] | [6] | [7] | [8] | [9] | [10] | [12] | [13] | [14] | [15] | [20] | [16] | [19]

O=C1c2c(O)cccc2Cc2cccc(O)c21
inactive: [1] | [2] | [3] | [4] | [5] | [6] | [7] | [8] | [10] | [11] | [12] | [13] | [14] | [15] | [20] | [16] | [17] | [18] | [19]

C/C=C/C(=O)N(CC)c1ccccc1C
inactive: [1] | [2] | [3] | [4] | [5] | [6] | [7] | [8] | [9] | [10] | [15] | [20] | [19]

CC(=O)OC(C)C
inactive: [1] | [2] | [3] | [4] | [5] | [6] | [7] | [8] | [9] | [10] | [11] | [12] | [13] | [14] | [15] | [20] | [16] | [17] | [18] | [19]

CC(=O)C(C)C
inactive: [1] | [2] | [3] | [4] | [5] | [6] | [7] | [8] | [9] | [10] | [11] | [12] | [13] | [15] | [20] | [16] | [17] | [18] | [19]

NCCN
inactive: [1] | [2] | [3] | [4] | [5] | [6] | [7] | [9] | [10] | [11] | [12] | [13] | [14] | [15] | [20] | [16] | [17] | [18] | [19]

CCCCCCCCCCCCCCCCCC(=O)OCC(O)CO (stereo not drawn)
inactive: [1] | [2] | [3] | [7] | [8] | [9] | [11] | [12] | [13] | [14] | [15] | [20] | [16] | [17] | [18] | [19]

CC(=O)c1ccccc1
inactive: [2] | [3] | [4] | [5] | [6] | [7] | [8] | [9] | [10] | [11] | [12] | [15] | [20] | [16] | [18] | [19]

CC1(C)OC(=O)NC1=O
inactive: [1] | [2] | [3] | [4] | [8] | [9] | [10] | [11] | [12] | [13] | [14] | [15] | [20] | [16] | [17] | [18] | [19]

Oc1ccc(Cc2ccccc2O)cc1
inactive: [2] | [3] | [4] | [5] | [9] | [10] | [11] | [12] | [13] | [14] | [15] | [20] | [16] | [17] | [18] | [19]
36.8 µM (active) and inactive: [8]

O=C(c1ccccc1)C(O)c1ccccc1 (stereo not drawn)
inactive: [2] | [3] | [4] | [7] | [8] | [9] | [12] | [14] | [15] | [20] | [16] | [17] | [18] | [19]
inactive and 729 nM (active): [11]

Cc1c(C(N)=O)cc([N+](=O)[O-])cc1[N+](=O)[O-]
inactive: [1] | [2] | [4] | [5] | [6] | [7] | [8] | [9] | [10] | [11] | [12] | [14] | [15] | [20] | [16] | [17] | [18] | [19]

COc1c(Cl)c(Cl)c(Cl)c(Cl)c1Cl
inactive: [2] | [4] | [7] | [8] | [9] | [11] | [12] | [13] | [14] | [15] | [20] | [16] | [17] | [18] | [19]
